According to PubChem BioAssay AID1159580 (chemical genetic matrix, 2015):
Among all 5,500 compounds or so, about 2,000 (36%) were called active. Another 18% or so got no clear call; they are omitted. No stated cut-off is given here; in the data, active means normalized growth mostly below about 0.91 (no sharp cut-off); inconclusive means no clear call, values can overlap the other calls; inactive means mostly above about 0.92. Some of the results follow.

Test: chemical genetic growth profiling, strain panel (AID 1159580);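 further: tested at 20 µM; growth read once vehicle control cultures reached saturation at 30 °C; 1 = growth at the plate median or of vehicle wells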
Details: S. cerevisiae deletion strains, growth OD

Measured: normalized growth

c1ccc(N=Nc2ccc(Nc3ccccc3)cc2)cc1
inactive: locus YDL101C, strain DUN1, stronger effect = lower value 0.977 | locus YDR150W, strain NUM1, stronger effect = lower value 0.906 | locus YGR229C, strain SMI1, stronger effect = lower value 0.984 | locus YLR058C, strain SHM2 (second series), stronger effect = lower value 0.964 | locus YNL322C, strain KRE1, stronger effect = lower value 1 | locus YPR135W, strain CTF4, stronger effect = lower value 0.748
active: locus YAL013W, strain DEP1, stronger effect = lower value 0.916 | locus YBR229C, strain ROT2, stronger effect = lower value 0.823 | locus YCL061C, strain MRC1, stronger effect = lower value 0.89 | locus YDL134C, strain PPH21, stronger effect = lower value 0.825 | locus YEL061C, strain CIN8, stronger effect = lower value 0.74 | locus YGR078C, strain PAC10, stronger effect = lower value 0.897 | locus YHR030C, strain SLT2, stronger effect = lower value 0.57 | locus YHR087W, strain rtc3, stronger effect = lower value 0.751 | locus YJR043C, strain POL32, stronger effect = lower value 0.91 | locus YJR075W, strain HOC1, stronger effect = lower value 0.754 | locus YLR039C, strain RIC1, stronger effect = lower value 0.425 | locus YLR085C, strain ARP6, stronger effect = lower value 0.389 | locus YLR262C, strain YPT6, stronger effect = lower value 0.37 | locus YML094W, strain GIM5, stronger effect = lower value 0.812 | locus YMR219W, strain ESC1, stronger effect = lower value 0.92 | locus YMR263W, strain SAP30, stronger effect = lower value 0.9 | locus YMR307W, strain GAS1, stronger effect = lower value 0.405 | locus YNL128W, strain TEP1, stronger effect = lower value 0.913 | locus YNL153C, strain GIM3, stronger effect = lower value 0.914 | locus YNL298W, strain CLA4 (second series), stronger effect = lower value 0.79 | locus YNR030W, strain Alg12, stronger effect = lower value 0.737 | locus YPL055C, strain LGE1, stronger effect = lower value 0.626 | locus YPL241C, strain CIN2, stronger effect = lower value 0.75
